# Data: PubChem BioAssay AID1650 (Southern Research Specialized Biocontainment Screening …, 2009)
# Results with a measured potency or affinity are listed apart. A number with no mark means an inactive call. The rule behind the calls is not given here.
# Assay: host cell cytotoxicity of antiviral hits, dose response, cytotoxicity control for West Nile virus antiviral project, secondary assay (AID 1650)
# Conditions: Mammalian host cell viability, cytotoxicity counter-screen; series mostly up to 10 µM; viability: at the top concentration
row,Structure (SMILES),viability
1,CCN(CC)S(=O)(=O)c1ccc(NC(=O)CSc2nnc(-c3cccc(OC)c3)n2C)cc1,90% [at 20 µM]
2,CC(/C=N/Nc1nc(N2CCCCC2)nc(N2CCCCC2)n1)=C\c1ccccc1,87.8%
3,COc1ccc(OCc2cccc(C(=O)Nc3ccc(CN4CCCCC4)cc3)c2)cc1,85.2% [at 20 µM]
4,O=C(c1ccc2c(=O)n(Cc3ccc4c(c3)OCO4)c(=O)[nH]c2c1)N1CCN(c2ccccc2)CC1,87.6% [at 20 µM]
5,CCN(CC)CCNc1ncnc2c1sc1nc(N3CCCC3)c3c(c12)CC(C)(C)OC3,75.2% [at 20 µM]
6,CC(C)C(C(=O)Nc1ncn[nH]1)N1C(=O)c2ccccc2C1=O (stereo not given),94.5%
7,CN1CCCC(n2nc(Cc3ccc(Cl)cc3)c3ccccc3c2=O)CC1 (stereo not given),83.8%
8,O=C(Nc1ccc(F)cc1F)c1cc2ccccc2oc1=O,93.6%
9,CCCc1nc([N+](=O)[O-])c(S(=O)(=O)c2ccccc2)n1CC(C)C,92.9% [at 20 µM]
10,CN1/C(=C\C(=S)NC(=O)c2cccc(Br)c2)C(C)(C)c2ccccc21,73.9% [at 20 µM]
11,FC(F)(F)c1nnc(-c2ccccc2)nc1Sc1ccc(Cl)cc1,74.5% [at 20 µM]
12,CN(C)CCCN(C(=O)c1ccco1)c1nc2ccc(Cl)cc2s1,83.3%
13,Cc1ccc2oc(=O)c3cc(C(=O)NCCCN4CC(C)CC(C)C4)sc3c2c1 (stereo not given),71.7% [at 20 µM]
14,Cc1c(/C=N/NC(=O)C(C)(C)Oc2ccc(Cl)cc2)cnn1C,97.1%
15,CCN(CC)S(=O)(=O)c1ccc2c(c1)c(=O)c(C(=O)NCCOC)cn2C,83.3%
16,Cc1cccc2cc(CN(CCCN(C)C)C(=S)NCCc3ccccc3)c(=O)[nH]c12,75.7% [at 20 µM]
17,CCCCOC(=O)Cn1c2ccc(OC)cc2c2nc3ccccc3nc21,80.7% [at 20 µM]
18,C=CCn1cc(C(=O)NCCOC)c(=O)c2cc(S(=O)(=O)N(CC)CC)ccc21,84.9%
19,CC(C)N1CCc2c(sc(NC(=O)c3ccc(C(=O)c4ccccc4)cc3)c2C(N)=O)C1,79.3% [at 20 µM]
20,CCN1CCN(CCNC(=O)c2ccc(/C=C3\Sc4ccccc4N(Cc4ccccc4F)C3=O)cc2)CC1,88.9%

row,Structure (SMILES),viability
1,O=C(NCCCN1CCOCC1)c1cc2c([nH]c3ccccc32)c(-c2cccc(Br)c2)n1,74.5% [at 20 µM]
2,CCn1cc(C(=O)NCc2ccc3c(c2)OCO3)c(=O)c2cc(F)c(N3CCN(C(=O)c4ccco4)CC3)cc21,79.5% [at 20 µM]
3,CCOC(=O)c1c(CN2CCN(CCO)CC2)n(-c2ccccc2)c2cc(Br)c(O)cc12,83.9%
4,CN(C)c1nc(=Nc2cccc(Cl)c2)ss1,81.4%
5,Cc1cc(F)ccc1N1CCC(N2CCN(C(C)C)C(CCO)C2)CC1 (stereo not given),89.4% [at 20 µM]
6,CCOc1ccc(C(=O)CCC(=O)O)cc1,87.4%
7,CC1CCCN(CCCNC(=O)c2cc3c(s2)-c2ccccc2OC3)C1 (stereo not given),82.8%
8,CCc1ccc2nc(N(CCCN(C)C)C(=O)c3ccc(S(=O)(=O)N4CCCc5ccccc54)cc3)sc2c1,82.3%
9,Cc1ccc(S(=O)(=O)c2c(N)n(CCCN(C)C)c3nc4ccccc4nc23)cc1,87% [at 20 µM]
10,COC(=O)c1ccc(NC(=O)CC2C(=O)N(C)C(=S)N2Cc2ccc(S(N)(=O)=O)cc2)cc1 (stereo not given),90.1%
11,Cc1cc(C)nc(S/C=C/C(=O)c2ccccc2F)n1,77.7% [at 20 µM]
12,Cc1ccc(/C=C2/Sc3ccc(C(=O)N4CCN(C)CC4)cc3NC2=O)cc1,81.2% [at 20 µM]
13,CCCCn1c(=N)n(CC(O)COc2ccc(C)cc2)c2ccccc21 (stereo not given),84.4%
14,CC1CCN(c2nc3ccc(C(=O)NCCCN4CCCCC4C)cc3s2)CC1 (stereo not given),78.7%
15,CN(C)CC(O)COc1ccc(C(C)(C)c2ccc(OCC(O)CN(C)C)cc2)cc1 (stereo not given),89.6%
16,CCN(CC)CCNC(=O)c1ccc(NC(=O)/C=C/c2ccc3ccccc3n2)cc1,86.2%
17,CCCCN(C)CCNC(=S)Nc1ccc2nc(N3CCN(CC)CC3)cc(C)c2c1,83.8%
18,CN(C)CCCN1c2ccc([N+](=O)[O-])cc2CCc2cc([N+](=O)[O-])ccc21,92.4% [at 20 µM]
19,COc1cc(C(=O)/C=C/c2cccnc2)ccc1O,73.2%
20,O=[N+]([O-])c1cncc([N+](=O)[O-])c1Nc1cccc(O)c1,82.8%
